About 90 (0.2%) of roughly 55,000 compounds were called active. No rule for the calls is given here. For the sample, actives were picked, then their nearest neighbours and some compounds at random.
Assay: growth inhibitors of anaerobic choline-fed gram-negatives, minimal medium, absorbance (AID 1963822)
Settings: Gram-negative bacterium anaerobic choline minimal medium
[1] = measured here: choline growth z-score, timepoint 1, stronger effect = lower value

Structure (SMILES) | z-score (stronger effect = lower value) | z-score [1]
Cc1noc(-c2cccnc2N2CCN(C(c3ccccc3)c3ccccc3)CC2)n1 | 0.85 (inactive) | 0.28
COc1ccc(Cn2c(CCC(=O)Nc3cccc(C)c3C)nc3cccnc32)cc1 | 0.59 (inactive) | 0.56
Cc1cn(C)c(CC(=O)NC2CCN(Cc3ccccc3)CC2)c1C(=O)O | -0.86 (inactive) | 0.19
CCC(=O)Nc1nc2cc(NC(=O)Nc3cccc(Cl)c3)ccc2s1 | 0 (inactive) | -0.84
CCOc1cc(-c2noc(CCCC(=O)Nc3cccnc3)n2)ccc1OC | -0.11 (inactive) | -0.21
O=C(Cc1csc(NC(=O)Nc2ccc(Cl)cc2)n1)Nc1cccc(Cl)c1 | -2.04 (active) | -1.2
O=C(NC1CCCCC1)c1ccc(Cl)c(-n2nnc3cccnc32)c1 | 0.14 (inactive) | 0.44
Cc1nc(N2CCCC2)ncc1C(=O)N1CCCCC1 | 0.92 (inactive) | -0.25
O=C1CN(C(=O)CSc2ccc(Cl)cc2)c2ccccc2N1 | -2.07 (inactive) | -0.23
COc1ccc(NC(=O)c2ccc(-c3nc(-c4ccccc4)no3)cc2)cc1 | -1.61 (inactive) | -1.39
CCCn1c(=O)c2ccccc2n2c(=O)n(CC(=O)c3ccc(C)cc3C)nc12 | -0.82 (inactive) | -0.89
O=C(NCc1ccc2c(c1)OCO2)c1ccc(-c2noc(C3CC3)n2)cc1 | 0.36 (inactive) | 0.22
COc1cccc(CSc2nc3c(-c4ccccc4)c[nH]c3c(=O)[nH]2)c1 | 0.44 (inactive) | -0.28
C=CCn1c(=O)c(=O)n(Cc2ccc(C(=O)N3CCC(N4CCCCC4)CC3)cc2)c2ccccc21 | 0.52 (inactive) | 0.14
CCCCC/C=C\CC1OC1CCCCCCCC(=O)O (stereo not given) | -3.37 (active) | -3.13
COc1ccnc2c1c(=O)n(CC(=O)N1CCCc3ccccc31)c(=O)n2C | 1.04 (inactive) | 0.31
CCOC(=O)c1cnc(SC(CC)C(=O)Nc2ccc(Br)cc2)nc1N (stereo not given) | 0.81 (inactive) | 0.87
Brc1ccc(-c2nn[nH]n2)cc1 | -1.32 (inactive) | -1.04
CCOC(=O)c1ccc(NC(=O)CSc2nnc(NC(=O)NC3CCCCC3)s2)cc1 | 0.1 (inactive) | 0.31
O=C(O)C1Nc2ccc(Cl)cc2C2C=CCC12 (stereo not given) | 1.42 (inactive) | 2.01
O=C(c1cc2cc(Cl)ccc2[nH]1)N1CCCN(c2ccc(=O)n(-c3ccccc3)n2)CC1 | -1.08 (inactive) | -1.54
Cc1ccc(OCc2nc3c4ccccc4ncn3n2)cc1 | 0.29 (inactive) | 0.48
COc1ccc2nc(-n3nc(C)c4c3NC(=O)CC4c3ccc4c(c3)OCO4)sc2c1 (stereo not given) | 1.23 (inactive) | 1.32
CCN1C(=O)c2ccccc2Sc2cc(-c3noc(-c4ccc5c(c4)OCO5)n3)ccc21 | 0.5 (inactive) | 0.22
CN1CCN(CCNC(=O)c2cnc3sc4c(n3c2=O)CCC4)CC1 | -0.87 (inactive) | -0.3
COc1ccc(-n2nnc3c(N4CCN(C(=O)CC5CCCC5)CC4)ncnc32)cc1 | -0.34 (inactive) | 0.31
O=C(O)c1c[nH]c2ccc(S(=O)(=O)NC3CCCCNC3=O)cc2c1=O (stereo not given) | 1.32 (inactive) | 1.13

Structure (SMILES) | z-score (stronger effect = lower value) | z-score [1]
CCOc1ccc(-c2cc(C(=O)Oc3ccc(OC)cc3)no2)cc1 | -0.02 (inactive) | 0.37
Cc1ccccc1C1CC(=O)c2cnc3c(-c4ccc(F)cc4)c(C)nn3c2C1 (stereo not given) | 0.81 (inactive) | 0.27
CCc1ccc(-c2ccc(=O)[nH]n2)cc1S(=O)(=O)N1CCOCC1 | -0.21 (inactive) | -0.65
O=C(Nc1ccc(F)cc1)c1ccccn1 | -3.6 (inactive) | -3.98
CCc1nc2ccccc2c(=O)n1Cc1noc(CN2C(=O)COc3ccccc32)n1 | 0.03 (inactive) | 0.5
CC(C)c1ccc(N2C(=O)c3cc4ccsc4n3CC2(C)C(=O)NC2CCCC2)cc1 (stereo not given) | 0.43 (inactive) | 0.35
CCOc1ccc(S(=O)(=O)NC(C)C)cc1-c1nc(C)no1 | 0.37 (inactive) | -1.19
Cc1nc(-c2cc(S(=O)(=O)N3CCN(c4ccccc4F)CC3)c(C)s2)cs1 | 1.43 (inactive) | 0.83
O=C(NC1CC1)C1CCCN(c2ccc3cc(S(=O)(=O)N4CCCCC4)ccc3n2)C1 (stereo not given) | -0.89 (inactive) | -0.76
Cc1nc(-c2csc(S(=O)(=O)NCc3ccccc3Cl)c2)sc1C | -0.96 (inactive) | -0.18
COc1cccc(NC(=O)c2ccc(-n3nc(N4CCCC4)ccc3=O)cc2)c1 | -0.3 (inactive) | -0.77
CC(C)NC(=O)N1CCCC(c2cccc(C(=O)NCc3ccc(Cl)cc3)c2)C1 (stereo not given) | 0.72 (inactive) | 0.1
O=C(O)c1cc(N2CCN(c3ccc(Cl)cc3)CC2)ccc1NC(=O)C1CCC1 | 0.22 (inactive) | 0.14
CCOc1ccc(NC(=O)NCCn2c(C(F)(F)F)nc3ccccc32)cc1 | 0.3 (inactive) | 0.45
CCN(CCCNC(=O)c1cccn2c(=O)c3ccccc3nc12)c1cccc(C)c1 | 1.29 (inactive) | 1.6
CC(C)c1nnc2ccc(N3CCN(C(C)C)CC3)nn12 | 0.55 (inactive) | -2.47
Cc1cc(C)n(CCc2nc(-c3ccc(Cl)cc3)no2)n1 | -0.52 (inactive) | -1.19
CCCCOc1ccccc1C1CC(=O)Nc2c1c(C)nn2-c1ccc2nncn2n1 (stereo not given) | 0.78 (inactive) | 0.83
Cc1cc(C)nc(SCCn2c(N3CCC(C)CC3)nc3c2c(=O)[nH]c(=O)n3C)n1 | 0.25 (inactive) | 0.24
Cc1cc(C)c2nc(C)cc(C(=O)NC3CC3)c2c1 | 1.05 (inactive) | 0.53
O=C(NCCC1=CCCCC1)C1CCN(c2cc(-c3cccc(F)c3)ncn2)CC1 | 1.01 (inactive) | 0.77
Cc1nc(Nc2ccccc2)nc2c1C(=O)CC(C)C2 (stereo not given) | 0.7 (inactive) | 0.46
CN(C)CCCNC(=O)c1sc2ncccc2c1-n1cccc1 | -0.76 (inactive) | -0.95
CCOc1ccc(CNC(=O)C2(NS(=O)(=O)c3cccc4cccnc34)CCCCC2)cc1 | 0.35 (inactive) | 0.16
COCc1cc(C)nc2sc3c(c12)NC(C)N(c1ccc(C)cc1)C3=O (stereo not given) | -0.14 (inactive) | -1.91
CC(=O)N1CCc2cc(N3CC(C(=O)N4CCC5(CC4)OCCO5)CC3=O)ccc21 (stereo not given) | -1.2 (inactive) | -0.84
COc1cccc(-n2ccnc2SCc2nc(-c3ccccc3)no2)c1 | 0.5 (inactive) | 0.33

Structure (SMILES) | z-score (stronger effect = lower value) | z-score [1]
O=C(CSCc1nc2cccnc2n1C1CCCCC1)NCc1cccc(F)c1 | 0.62 (inactive) | 1.42
O=C(Cc1nnc(NC(=O)Nc2cccc(Cl)c2)s1)NCc1ccccc1 | 0.49 (inactive) | 0.9
COC(=O)CSc1nc2cc(-c3ccccc3)sc2c(=O)n1C | 0.31 (inactive) | 0.31
CCC1Oc2cc(S(=O)(=O)N3CCCC(C(=O)N4CCc5ccccc54)C3)c(C)cc2NC1=O (stereo not given) | 0.06 (inactive) | -0.03
CS(=O)(=O)NC1CCN(C(=O)C2CCCC2)C1 (stereo not given) | 0.08 (inactive) | 0.92
CCOc1ccc(NC(=O)Nc2ccc(Cn3cnc(-c4nc(-c5ccc(Cl)cc5)no4)c3)cc2)cc1 | 0.25 (inactive) | 0.58
CN(C)C(=O)CN1C(=O)COc2ccc(C(=O)NCc3ccc4c(c3)OCO4)cc21 | 0.4 (inactive) | 0.23
CCCN1C(=O)c2ccccc2Sc2cc(-c3noc(/C=C/c4ccccc4)n3)ccc21 | -0.13 (inactive) | 0.3
CCN(CCCNC(=O)C1CCCN(C(=O)c2cccc(Cl)c2)C1)c1ccccc1 (stereo not given) | -1 (inactive) | -1.29
CN(CCc1noc(-c2ccccc2Cl)n1)S(=O)(=O)c1cccc2nsnc12 | 0.03 (inactive) | -1.43
Cc1csc2ncc(C(=O)N3CCCCCC3)c(=O)n12 | -0.29 (inactive) | -0.07
CC(=O)Nc1ccc(S(=O)(=O)N2CCN(Cc3nc4cccnc4n3-c3ccc(C)cc3)CC2)cc1 | 0.91 (inactive) | -0.17
CN(CCCNC(=O)c1c2c(nc3ccccc13)C(=O)N(C1CCCCC1)C2)c1ccccc1 | -0.07 (inactive) | -1.59
CC(C)CSc1nn(C)c2nc3c(c(=O)n12)C(C)(C)Cc1ccccc1-3 | 0.12 (inactive) | -0.98
Cc1ccc(C)c(Cn2cccc(S(=O)(=O)N3CCCC3)c2=O)c1 | 1.03 (inactive) | 0.96
O=C(NCc1ccc(Cl)cc1)c1ccc(-n2nnc3cccnc32)cc1 | 0.42 (inactive) | 0.46
CCOC(=O)C1CCCN(C(=O)Cn2c(=O)c3ccccc3n3c(=S)sc(-c4ccccc4)c23)C1 (stereo not given) | 0.91 (inactive) | 0.36
CCC(Sc1nnc(-c2ccccc2NC(C)=O)c(=O)[nH]1)C(=O)Nc1c(C)cc(C)cc1C (stereo not given) | 0.57 (inactive) | -0.51
COc1ccc(C2CC(c3c(O)n(C)c(=O)n(C)c3=O)=NN2)cc1 (stereo not given) | 0.56 (inactive) | 0.56
O=C(COc1ccccc1)Nc1noc(-c2ccc(Cl)cc2)n1 | -0.07 (inactive) | -0.68
COc1ccccc1N1CCN(c2ccc(=O)n(CC(=O)NCc3ccccn3)n2)CC1 | -0.67 (inactive) | -0.7
O=C(NCCc1cnc[nH]1)c1ccc(Cn2c(SCc3ccc(F)cc3)nc3cccnc32)cc1 | -0.7 (inactive) | -0.94
CCSc1nc2ccc(NS(=O)(=O)Cc3cc(C)ccc3C)cc2s1 | 1.35 (inactive) | 0.62
Cc1nc(-c2ccc(C)c(S(=O)(=O)N3CCC(C(=O)N4CCN(c5ccc(F)cc5)CC4)CC3)c2)no1 | 0.78 (inactive) | 0.51
CCN1CCN(C(=O)c2cc(N(C)S(=O)(=O)c3ccccc3)ccn2)CC1 | 0.78 (inactive) | 0.89
CC(C)C(=O)N1CCN(c2ccc(Nc3c4c(nc5nc(-c6ccccc6)nn35)CCCC4)cc2)CC1 | -0.12 (inactive) | 0.82
